The values that follow come from PubChem BioAssay (Tox21).

Results filed as inconclusive are left out. Activity calls are given as the source filed them. Unless noted, the call rests on the fitted dose curve; in most records, active means well fitted curve in the direction sought with a large enough effect in the repeat runs; inconclusive means weak or mixed curves; inactive means no such curve, though single readings can be large; an effect the other way counts as inactive or inconclusive.

Test [1] is described as follows: qHTS assay to identify aromatase inhibitors - cell viability counter screen (AID 743084).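 Further: cells stimulated with testosterone during compound exposure; nearly all actives have a fitted effect of over 55% in size.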 Further: potency means the concentration at half of the fitted maximal effect.
The target in test [2] is Aryl hydrocarbon receptor (Homo sapiens) (UniProt P35869). Kind of test: qHTS assay to identify small molecule that activate the aryl hydrocarbon receptor (AhR) signaling pathway (AID 743085). Further: nearly all actives have a fitted effect of over 15% in size. Further: potency means the concentration at half of the fitted maximal effect.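 On activation: HG2L7.5c1 human HepG2 liver cells with stably integrated DRE-driven firefly reporter; series mostly up to about 70 µM.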 An outline of the steps:
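24 h compound exposure, 37C, HepG2-derived HG2L7.5c1 cells with DRE-responsive luciferase. Readouts: fluorescence viability, then luminescence at room temperature after 30 min.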

The target of test [3] is Peroxisome proliferator-activated receptor gamma (Homo sapiens) (UniProt P37231). Kind of test: qHTS assay to identify small molecule agonists of the peroxisome proliferator-activated receptor gamma (PPARg) signaling pathway (AID 743094; active means well fitted activation curve with a large enough effect in the signal ratio in the repeat runs, not every such curve was filed as active; the % refers to the signal ratio). In short, it runs like this: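 Compounds dissolved in DMSO were added to PPARg UAS-bla HEK293H cells for 17 h at 37C, and reporter expression was quantified by fluorescence intensity after 1 h with LiveBLAzer B/G FRET substrate.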
Chain of Peroxisome proliferator-activated receptor gamma (Homo sapiens) (P37231 whole entry, looked up): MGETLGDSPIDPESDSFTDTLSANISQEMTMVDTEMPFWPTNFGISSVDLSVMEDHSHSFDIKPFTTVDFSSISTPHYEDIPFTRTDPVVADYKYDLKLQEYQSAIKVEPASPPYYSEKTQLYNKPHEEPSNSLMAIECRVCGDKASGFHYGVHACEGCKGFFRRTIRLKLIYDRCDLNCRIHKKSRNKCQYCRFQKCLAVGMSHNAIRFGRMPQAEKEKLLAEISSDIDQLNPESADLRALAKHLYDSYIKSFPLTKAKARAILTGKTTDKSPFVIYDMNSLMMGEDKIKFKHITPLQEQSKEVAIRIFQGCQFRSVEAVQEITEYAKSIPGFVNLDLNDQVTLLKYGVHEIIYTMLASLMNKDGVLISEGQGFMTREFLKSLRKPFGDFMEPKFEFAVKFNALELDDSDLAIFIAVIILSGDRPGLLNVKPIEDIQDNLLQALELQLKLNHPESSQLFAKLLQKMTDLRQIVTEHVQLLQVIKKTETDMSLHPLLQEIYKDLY

Test [4] is described as follows: qHTS assay for small molecule agonists of the antioxidant response element (ARE) signaling pathway (AID 743202; active means well fitted activation curve with a large enough effect in the signal ratio in the repeat runs, not every such curve was filed as active; the % refers to the signal ratio; further: potency means the concentration at half of the fitted maximal effect). In short, it runs like this:
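Quantitative high-throughput format in HepG2 cells bearing an integrated ARE-beta-lactamase reporter. Compound exposure lasted 16 h at 37 C, and fluorescence was read 2 h after adding LiveBLAzer B/G substrate at room temperature.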

Test [5] in a line: qHTS assay for small molecule agonists of the antioxidant response element (ARE) signaling pathway - cell viability counter screen (AID 743203; calls by dose curve; further: nearly all actives have a fitted effect of over 55% in size; further: potency means the concentration at half of the fitted maximal effect). An outline of the steps:
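Following 16 hrs of compound treatment at 37C, HepG2 cells with an ARE-controlled beta-lactamase gene were lysed with CellTiter-Glo. Luminescence was read after 30 min at room temperature.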
(Quantitative high-throughput screening tests each substance at several concentrations.)

Test [6] can be described thus: qHTS assay for small molecule activators of the heat shock response signaling pathway - cell viability counter screen (AID 743209). Further: nearly all actives have a fitted effect of over 50% in size. Further: potency means the concentration at half of the fitted maximal effect. An outline of the steps: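 Readout: CellTiter-Glo luminescence, 30 min at room temperature. System: HSE-bla HeLa cells, 1500/well, plated overnight. Treatment: compounds in DMSO, 5 h at 37 C.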
The nature of test [7]: qHTS assay for small molecule activators of the heat shock response signaling pathway (AID 743210; active means well fitted activation curve with a large enough effect in the signal ratio in the repeat runs, with a control signal flat, not every such curve was filed as active; the % refers to the signal ratio;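 further: HeLa cells with beta-lactamase reporter driven by heat shock elements; series mostly up to about 63 µM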). In short, it runs like this:
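HeLa HSE-bla cells, overnight plating; cpd in DMSO 5 h, 37 C; LiveBLAzer B/G FRET substrate 2.5 h RT; fluorescence intensity read.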

Test [8] addresses Peroxisome proliferator-activated receptor gamma (Homo sapiens) (UniProt P37231). Kind of test: qHTS assay to identify small molecule antagonists of the peroxisome proliferator-activated receptor gamma (PPARg) signaling pathway (AID 743191; calls by dose curve; further: series mostly up to about 63 µM; nearly all actives have a fitted effect of over 30% in size). In short, it runs like this:
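Beta-lactamase reporter under UAS control in HEK293H PPARg-bla cells; compound treatment 17 h at 37C. Read-out: fluorescence intensity after 1 h room-temperature incubation with LiveBLAzer B/G FRET substrate.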

A short description of test [9]: qHTS assay to identify small molecule antagonists of the peroxisome proliferator-activated receptor gamma (PPARg) signaling pathway - cell viability counter screen (AID 743194). Further: nearly all actives have a fitted effect of over 55% in size. Further: potency means the concentration at half of the fitted maximal effect. An outline of the steps:
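Viability was measured as CellTiter-Glo luminescence in GeneBLAzer PPARg UAS-bla HEK293H cells. These cells had been exposed 17 h at 37 C to compounds together with rosiglitazone at 50 nM final, with the beta-lactamase readout taken in the same wells.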

The nature of test [10]: qHTS assay to identify small molecule that activate the aryl hydrocarbon receptor (AhR) signaling pathway - cell viability counter screen (AID 743086). Further: series mostly up to about 70 µM; nearly all actives have a fitted effect of over 45% in size. In short, it runs like this: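 Cytotoxicity counter screen: CellTiter-Fluor signal (30 min, 37 C) in 4000 HepG2 cells/well carrying the DRE-luciferase reporter, following 24 h compound exposure at 37 C.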

Chain of Aryl hydrocarbon receptor (Homo sapiens) (P35869 whole entry, looked up): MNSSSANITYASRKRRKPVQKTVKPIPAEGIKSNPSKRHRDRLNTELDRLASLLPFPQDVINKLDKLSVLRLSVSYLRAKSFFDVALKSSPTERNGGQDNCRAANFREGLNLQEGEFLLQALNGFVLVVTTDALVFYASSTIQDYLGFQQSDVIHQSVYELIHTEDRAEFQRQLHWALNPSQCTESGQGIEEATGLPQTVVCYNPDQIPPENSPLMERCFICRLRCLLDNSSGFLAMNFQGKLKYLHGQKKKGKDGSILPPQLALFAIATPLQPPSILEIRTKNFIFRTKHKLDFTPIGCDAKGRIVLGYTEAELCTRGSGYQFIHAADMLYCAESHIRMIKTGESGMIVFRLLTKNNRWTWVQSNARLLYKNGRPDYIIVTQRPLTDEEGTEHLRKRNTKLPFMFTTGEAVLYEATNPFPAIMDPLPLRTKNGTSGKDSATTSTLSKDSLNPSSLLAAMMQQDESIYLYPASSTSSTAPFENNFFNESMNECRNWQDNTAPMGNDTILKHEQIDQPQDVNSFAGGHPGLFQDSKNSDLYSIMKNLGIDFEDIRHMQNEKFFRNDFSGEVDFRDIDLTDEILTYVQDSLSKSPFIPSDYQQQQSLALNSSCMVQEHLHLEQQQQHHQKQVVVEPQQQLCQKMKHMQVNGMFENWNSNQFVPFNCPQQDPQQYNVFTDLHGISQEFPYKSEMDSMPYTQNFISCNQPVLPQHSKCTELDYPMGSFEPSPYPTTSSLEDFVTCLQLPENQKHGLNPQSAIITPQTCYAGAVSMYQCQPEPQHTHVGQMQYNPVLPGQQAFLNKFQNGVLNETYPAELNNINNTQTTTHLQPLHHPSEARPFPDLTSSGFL

Regarding `CC(C)(C)C(=O)OCOP(=O)(COCCn1cnc2c(N)ncnc21)OCOC(=O)C(C)(C)C`, the Potency result in test [1], in test [2], in test [3], in test [5] and in test [6] was “inactive” throughout. Besides, in [4], the Potency is 2.11 µM (active). Besides, the outcome in test [7] was inactive.
`C1=Cc2ccccc2C1`: the Potency entry in [1], in test [3], in [8], in test [9], in test [4] and in test [5] was “inactive” in each case. Also, the Potency result in [6] is “inactive”. The Potency in test [2] is 27.3 µM (active). The call in test [7] was inactive.
Consider `Nc1nc(N)c2nc(CNc3ccc(C(=O)N[C@@H](CCC(=O)O)C(=O)O)cc3)cnc2n1`, for which the Potency result in test [1], in test [2], in test [10] and in test [6] was “inactive” throughout. Besides, the Potency in [5] is 0.0051 µM (active).
As to `Oc1ccc(O)c2c(O)cccc12`, the Potency entry in test [1], in test [10], in test [9], in [5] and in test [6] was “inactive” in each case. Moreover, the Potency in [2] is 12.1 µM (active).
Turning to `CCN(CC)CCOc1ccc2c(c1)C(=O)c1cc(OCCN(CC)CC)ccc1-2`, the Potency entry in test [1], in test [2], in [3], in [8], in test [5] and in test [6] was “inactive” each time. Besides, in test [9], the Potency is 29.8 µM (active). Also, the outcome in test [7] was inactive.
For `CC(C)CC=O`, the Potency entry in test [1], in [2], in test [3], in [4], in test [5] and in [6] was “inactive” each time. In addition, in test [7], the call was inactive.
For `CC(C)=CCCC(C)CC=O` (configuration not stated), the Potency entry in test [1], in test [2], in test [3], in test [9], in test [4] and in test [5] was “inactive” throughout. The Potency result in [6] is “inactive”.
For `C=CC(=O)OCC(C)OCC(C)OCC(C)OC(=O)C=C` (configuration not stated), the Potency in test [1] is 48.6 µM (active); in [6], 15.5 µM (active). Moreover, the Potency entry in test [2], in test [10], in test [9] and in test [5] was “inactive” each time.
As for `O=C1CCCCCO1`, the Potency entry in test [1], in [2], in test [3], in test [8], in test [9] and in test [4] was “inactive” each time. The Potency entry in test [5] and in test [6] was “inactive” in each case. Moreover, the compound was called inactive in [7].
As to `C=CC[N+]1([C@H]2C[C@H]3[C@@H]4CC[C@H]5C[C@H](OC(C)=O)[C@@H](N6CCCCC6)C[C@]5(C)[C@H]4CC[C@]3(C)[C@H]2OC(=O)CC)CCCCC1`, the Potency entry in test [1], in test [2], in [3], in test [8], in test [9] and in [4] was “inactive” throughout. In addition, the Potency entry in [6] was “inactive”. For the same compound, the compound was classed as inactive in test [7].
As for `CCCCCCCCN(C)C`, the Potency entry in [1], in test [10], in test [3], in test [8], in [4] and in test [5] was “inactive” each time. For the same compound, in [6], the Potency entry is “inactive”.
For `CCOc1ccc2[nH]cc(C(=O)NCc3ccccc3)c(=O)c2n1`, the Potency result in test [1], in test [10], in [8], in test [9], in test [5] and in [6] was “inactive” in each case. Further, the Potency in [4] is 15.4 µM (active). The compound was called inactive in [7].
For `CCc1nn(C2CCCCC2)c2cc(C3(C#N)CCC(C(=O)O)CC3)ccc12` (configuration not stated), the Potency in test [1] is 54.5 µM (active); in test [4], 27.3 µM (active). Moreover, the Potency result in [2], in [9], in test [5] and in test [6] was “inactive” in each case. Further, in test [7], the compound was called inactive.
As to `CC(=O)/C(C)=C/C1C(C)=CCCC1(C)C` (configuration not stated), the Potency result in [1], in [2], in test [8], in test [9], in [4] and in test [5] was “inactive” in each case. Moreover, in test [6], the Potency result was “inactive”. In [7], the result was inactive.
`Nc1nc(CC(=O)O)cs1`: the Potency entry in [1], in [10], in test [3], in [8], in test [9] and in test [4] was “inactive” in each case. The Potency entry in [5] and in [6] was “inactive” throughout. Besides, in test [7], the call was inactive.
On to `CN(C)CC/C=C1\c2ccccc2COc2ccccc21`, for which the Potency result in test [1], in test [2], in test [9], in [4], in [5] and in [6] was “inactive” throughout. For the same compound, the call in test [7] was inactive.
With `COCCCCCCCCOCCC[Si](C)(O[Si](C)(C)C)O[Si](C)(C)C`, the Potency in test [1] was 30.6 µM (active); in test [6] it was 38.9 µM (active). Also, the Potency entry in test [2] and in [3] was “inactive” each time.
On to `Oc1ccc(C(O)CNCCCCCCNCC(O)c2ccc(O)c(O)c2)cc1O` (configuration not stated), for which the Potency in test [1] is 21.1 µM (active). In addition, the Potency result in test [2], in [8], in test [9], in test [5] and in [6] was “inactive” each time.
On to `Cc1cccc(OCCOc2cccc(C)c2)c1`, for which the Potency entry in test [1], in test [10], in [8], in test [9], in test [4] and in [5] was “inactive” in each case. Further, in [6], the Potency result is “inactive”. Further, in [7], the call was inactive.
Regarding `O=C(c1ccc(O)cc1)c1ccc(O)cc1`, the Potency entry in test [1], in [10], in test [3], in [8], in test [9] and in test [4] was “inactive” in each case. For the same compound, the Potency entry in [6] was “inactive”. Besides, the compound was called inactive in [7].
With `COc1ccc2[nH]c(S(=O)Cc3ncc(C)c(OC)c3C)nc2n1` (configuration not stated), the Potency entry in test [1], in test [10], in [9], in [5] and in test [6] was “inactive” throughout. Also, the Potency in test [4] is 10.6 µM (active). In addition, the outcome in test [7] was inactive.
With `CCOC(=O)CC(C)C`, the Potency result in [1], in [2], in test [8], in test [4], in test [5] and in test [6] was “inactive” each time. In test [7], the result was inactive.
For the compound `O=C=NC1CCC(CC2CCC(N=C=O)CC2)CC1` (configuration not stated), the Potency result in test [1], in [2], in [9], in test [4], in [5] and in test [6] was “inactive” in each case.
Turning to `c1ccc(OCc2ccc(CCCN3CCOCC3)cc2)cc1`, the Potency entry in test [1], in test [10], in [8], in test [9], in test [5] and in [6] was “inactive” each time. Moreover, in [7], the outcome was inactive.
For the compound `ClC(Cl)(Cl)c1ccc(C(Cl)(Cl)Cl)cc1`, the Potency entry in [1], in test [10], in test [3], in test [9], in test [4] and in [5] was “inactive” throughout. Further, the Potency result in [6] was “inactive”. Moreover, the compound was called inactive in test [7].
As to `CCCCOc1cc(C(=O)OCCN(CC)CC)ccc1N`, the Potency entry in test [1], in test [10], in test [3], in test [8], in [9] and in test [5] was “inactive” each time. Moreover, the call in [7] was inactive.
As to `Cl/C(=C\n1cncn1)c1ccc(Cl)cc1Cl`, the Potency result in [1], in test [2], in [9], in test [5] and in [6] was “inactive” throughout. Moreover, the compound was called inactive in test [7].
